Results published in PubChem BioAssay (NCATS).
Results filed as inconclusive are left out. Activity calls are given as the source filed them. The call rests on the fitted dose curve; in most records, active means well fitted curve in the direction sought with a large enough effect; inconclusive means small, poorly fitted or top-dose-only effect, or another doubt; inactive means no such curve, though single readings can be large; an effect the other way counts as inactive or inconclusive.

What was measured:
[1] = biological target: Glutathione peroxidase 1 (Homo sapiens) (UniProt P07203); assay: Primary qHTS Assay for Inhibitors of Recombinant Selenoprotein Glutathione Peroxidase 1 (GPX1) (AID 1845191); further: nearly all actives have a fitted effect of over 65% in size; on activity, negative = inhibition: on the % scale 0 is the no-effect control and ±100 the full control effect
Sequence of Glutathione peroxidase 1 (Homo sapiens) (P07203 whole entry, looked up): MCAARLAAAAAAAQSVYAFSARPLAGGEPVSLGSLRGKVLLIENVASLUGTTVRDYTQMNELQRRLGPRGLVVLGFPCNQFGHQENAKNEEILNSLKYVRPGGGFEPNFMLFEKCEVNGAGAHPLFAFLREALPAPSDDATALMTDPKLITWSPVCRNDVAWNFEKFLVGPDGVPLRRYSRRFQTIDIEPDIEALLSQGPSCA
How it was run: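 GPX1 10 nM, GR 100 nM, GSH 1 mM, NADPH 0.5 mM, CHP 0.5 mM (final). 30-min cpd preincubation, RT. Ex340/Em450 read t=0, t=15 min.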

[2] = biological target: Phospholipid hydroperoxide glutathione peroxidase GPX4 (Homo sapiens) (UniProt P36969); assay: Primary qHTS Assay for Inhibitors of Recombinant Selenoprotein Glutathione Peroxidase 4 (GPX4) (AID 1845192); further: nearly all actives have a fitted effect of over 65% in size; on activity change, negative = inhibition: series mostly up to about 50 µM; on the % scale 0 is the no-effect control and ±100 the full control effect
Sequence of Phospholipid hydroperoxide glutathione peroxidase GPX4 (Homo sapiens) (P36969 whole entry, looked up): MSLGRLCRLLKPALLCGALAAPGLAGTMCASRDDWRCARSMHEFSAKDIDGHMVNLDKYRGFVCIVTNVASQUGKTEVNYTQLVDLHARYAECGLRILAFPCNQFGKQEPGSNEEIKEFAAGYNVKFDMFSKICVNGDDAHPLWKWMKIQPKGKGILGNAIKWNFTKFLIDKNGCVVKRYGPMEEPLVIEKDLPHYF
How it was run: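 qHTS, GR-coupled: GPX4 200 nM + cpd 30 min RT → GSH 1 mM, NADPH 0.5 mM, GR 100 nM → CHP 0.5 mM start; fluor 340/450 at t0 and t15 min; no-enzyme wells as control.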

[3] = biological target: Luciferin 4-monooxygenase (Photinus pyralis) (UniProt P08659); assay: Primary firefly luciferase (FLuc) qHTS assay for identification of artifact compounds. (AID 1845220); further: nearly all actives have a fitted effect of over 60% in size; further: potency means the concentration at half of the fitted maximal effect;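 on activity change, negative = inhibition: series mostly up to about 54 µM; plate controls were DMSO vehicle for no effect and no enzyme for full effect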
How it was run: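 qHTS, 15 min compound preincubation with substrate (10 uM luciferin, 10 uM ATP) at RT, then 10 nM FLuc; 5 min; luminescence; % inhibition vs no-enzyme/DMSO controls, 4-parameter Hill fit.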

[4] = test system: Nanoluciferase (engineered Oplophorus gracilirostris luciferase); assay: Primary Nanoluciferase (NLuc) qHTS assay for identification of artifact compounds. (AID 1845222); further: series mostly up to about 54 µM
How it was run: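 Luminescence read-out of secreted NLuc in S16 cell conditioned medium (1:55); compounds tested with 15 min RT preincubation, then Nano-Glo substrate 1:100, 5 min. % inhibition vs no-enzyme and DMSO controls, 4-parameter Hill fit.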

[5] = Primary redox qHTS assay for identification of artifact compounds. (AID 1845223);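 further: 0% = DMSO and 100% = reference compound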
How it was run: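 Redox-cycling detection via DTT (250 uM final) oxidation coupled to Amplex Red (25 uM)/HRP (250 mU/mL) in HBSS. 15 min preincubation plus 30 min after DTT, room temperature. Ex/Em 525/598 nm; 4-parameter Hill fit against DMSO and 10 uM DA3003.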

C=C1C(OC2OCC(O)C(O)C2O)CC2C(C)(C)C(O)CCC2(C)C1CC/C(C)=C\CO (stereo not given)
inactive: Potency [1] | Potency [2] | Potency [3] | Potency [4]

COc1cc(/C=C/CO)cc(OC)c1O[C@@H]1O[C@H](CO[C@@H]2O[C@H](CO)[C@@H](O)[C@H](O)[C@H]2O)[C@@H](O)[C@H](O)[C@H]1O
inactive: Potency [1] | Potency [2] | Potency [3] | Potency [4]

C/C=C1\[C@H](O[C@@H]2O[C@H](CO)[C@@H](O)[C@H](O)[C@H]2O)OC=C2C(=O)OCCc3ccc(O)c(c3)Oc3ccc(cc3)CCOC(=O)C[C@H]21
inactive: Potency [1] | Potency [2] | Potency [3] | Potency [4]

COc1ccc(/C=C/C(=O)O[C@@H]2[C@@H](O)[C@H](C)O[C@@H](O[C@H]3[C@@H]4C=CO[C@@H](O[C@H]5O[C@@H](CO)[C@H](O)[C@@H](O)[C@@H]5O)[C@@H]4[C@@]4(CO)O[C@@H]34)[C@@H]2OC(C)=O)cc1
inactive: Potency [1] | Potency [2] | Potency [3] | Potency [4]

CCCCNc1ncc2c(-c3ccc(CN4CCN(C)CC4)cc3)cn(C3CCC(O)CC3)c2n1 (stereo not given)
inactive: Potency [1] | Potency [2] | Potency [3] | Potency [4]

C=CC(=O)Nc1cc(Nc2ncc(Cl)c(-c3c[nH]c4ccccc34)n2)c(OC)cc1N(C)CCN(C)C
inactive: Potency [1] | Potency [2] | Potency [3] | Potency [4]

CC(Cc1cc2c(c(C(N)=O)c1)N(CCCO)CC2)NCCOc1ccccc1OCC(F)(F)F (stereo not given)
inactive: Potency [1] | Potency [2] | Potency [3] | Potency [4]

C=C1C(=O)O[C@@H]2/C=C(\C)C(=O)/C=C/[C@](C)(O)C[C@@H](OC(=O)C(C)C)[C@@H]12
inactive: Potency [1] | Potency [2] | Potency [3] | Potency [4]

COc1cc(N)c(Cl)cc1C(=O)NC[C@@H]1CCN2CCC[C@@H]12
inactive: Potency [1] | Potency [2] | Potency [3] | Potency [4]

C=C1[C@@H]2CC[C@@H]3[C@@](CCC4C(C(=O)O)(C(=O)O)C[C@@H](O[C@@H]5O[C@H](CO)[C@@H](O)[C@H](O)[C@H]5OC(=O)CC(C)C)C[C@]43C)(C2)[C@H]1O (stereo not given in full)
inactive: Potency [1] | Potency [2] | Potency [3] | Potency [4]

Nc1ccc(-c2cccc3c(=O)cc(N4CCOCC4)oc23)cc1
inactive: Potency [1] | Potency [2] | Potency [3] | Potency [4] | Potency [5]

CC(C)c1ccc2c(c1)C(=O)CC1[C@@](C)(C(=O)O)CCC[C@]21C (stereo not given in full)
inactive: Potency [1] | Potency [2] | Potency [3] | Potency [4] | Potency [5]

CN=C(N)NCCCCC/C=C(/C)CC(C)C1OC(=O)C(C)C(O)/C=C/C(C)C(O)CC(O)C(C)C(O)CCC(C)C(O)CC2(O)OC(CC(OC(=O)CC(=O)O)CC(O)CC(O)C(C)C(O)/C(C)=C/CCC1C)CC(O)C2O (stereo not given)
inactive: Potency [1] | Potency [2] | activity change, negative = inhibition [3] -2.65% [at 11.6 µM] | activity, negative = inhibition [4] -0.658% [at 11.6 µM] | redox activity (% of DA3003) [5] -4.57% [at 11.5 µM]

C/C=C/c1ccc2oc(-c3ccc(O)c(OC)c3)c(C)c2c1
inactive: Potency [1] | Potency [2] | Potency [4] | Potency [5]
active: Potency [3] 26.9 µM

O=C(OCC1=CC(O)C2C=CO[C@@H](O[C@@H]3O[C@H](CO)[C@@H](O)[C@H](O)[C@H]3O)C12)c1ccccc1 (stereo not given in full)
inactive: Potency [1] | Potency [2] | Potency [3] | Potency [4] | Potency [5]

CC(C)[N+]1(C)C2CCC1CC(OC(=O)C(CO)c1ccccc1)C2 (stereo not given)
inactive: Potency [1] | Potency [2] | Potency [3] | Potency [4] | Potency [5]

CC(C)c1cccc2c(-c3ccccc3)cc(-c3ccc(-c4ccc(C(=O)O)cc4)[nH]3)nc12
inactive: Potency [1] | Potency [2] | Potency [3] | Potency [4] | Potency [5]

CC(O)/C=C/C1(O)C2(C)COC1(C)CC(O)C2 (stereo not given)
inactive: Potency [1] | Potency [2] | Potency [3] | Potency [4] | Potency [5]

COc1ccc(/C=C\C(=O)O)c(O[C@@H]2O[C@H](CO)[C@@H](O)[C@H](O)[C@H]2O)c1
inactive: Potency [1] | Potency [2] | Potency [3] | Potency [4] | Potency [5]

OC[C@@]1(O)CO[C@@H](OC[C@H]2O[C@@H](Oc3c[nH]c4ccccc34)[C@H](O)[C@@H](O)[C@@H]2O)[C@@H]1O
inactive: Potency [1] | Potency [2] | Potency [3] | Potency [4] | Potency [5]

c1cc(Nc2cc(C3CC3)[nH]n2)nc(Nc2ccc3nc[nH]c3c2)n1
inactive: Potency [1] | Potency [2] | Potency [3] | Potency [4] | Potency [5]

Cc1cc(C)cc(C(=O)NOCCCCCC(=O)NO)c1
inactive: Potency [1] | Potency [2] | Potency [3] | Potency [4] | Potency [5]

C/C1=C\CC[C@H](C)CCO[C@@H]2O[C@H](CO[C@@H]3OC[C@](O)(COC1=O)[C@H]3O)[C@@H](O)[C@H](O)[C@H]2O
inactive: Potency [1] | Potency [2] | Potency [3] | Potency [4] | Potency [5]

CCN(CC)c1ccc2c(O)c(C=Nc3ccc(CC(=O)O)c(-c4c5c(nc6ccccc46)CCC(C(=O)NN)C5)c3)c(=O)oc2c1 (stereo not given)
inactive: Potency [1] | Potency [2] | Potency [4] | Potency [5]
active: Potency [3] 6.01 µM

COC(=O)c1ccccc1O[C@@H]1O[C@H](CO)[C@@H](O)[C@H](O)[C@H]1O[C@@H]1O[C@@H](C)[C@H](O)[C@@H](O)[C@H]1O
inactive: Potency [1] | Potency [2] | Potency [3] | Potency [4] | Potency [5]

C=CC1C(OC2OC(CO)C(O)C(O)C2O)OC=C2C(=O)N3C(C(=O)O)Cc4c([nH]c5ccccc45)C3CC21 (stereo not given)
inactive: Potency [1] | Potency [2] | Potency [3] | Potency [4] | Potency [5]

CC1OC(OC2C(OC3C(O[C@H]4CC[C@@]5(C)C(CC[C@]6(C)C5C(=O)C=C5C7CC(C)(C)CC(O)[C@]7(C)CC[C@]56C)C4(C)C)OC(C(=O)O)C(O)C3O)OCC(O)C2O)C(O)C(O)C1O (stereo not given in full)
inactive: Potency [1] | Potency [2] | activity change, negative = inhibition [3] 2.88% [at 11.6 µM] | activity, negative = inhibition [4] -14.3% [at 11.6 µM] | redox activity (% of DA3003) [5] 2.04% [at 11.5 µM]

Cc1ccc([N+](=O)[O-])cc1S(=O)(=O)N(C)/N=C/c1cnc2ccc(Br)cn12
inactive: Potency [1] | Potency [2] | Potency [3] | Potency [4] | Potency [5]

CC1=C(COC2OC(CO)C(O)C(O)C2O)C(C(CO)C(=O)O)CC1 (stereo not given)
inactive: Potency [1] | Potency [2] | Potency [3] | Potency [4] | Potency [5]
